Compound activity: PubChem BioAssay, The Scripps Research Institute Molecular Screening Center
TLR9-MyD88 block: blocks human TLR9 binding to MyD88. Q9NR96+Q99836. CHO BLA complementation TLR9-MyD88, CCF4 FRET ratio. actives 0.21% (n = 340,000). inhibition, % at 4.98 µM;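 active means inhibition above the mean over all tested compounds plus 3 SD, cut at about 21% in these data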;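 further: 0% = DMSO only wells and 100% = clavulanate BLA inhibitor control wells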
ABHD5-PLIN5 inh: ABHD5-PLIN5 protein interaction inhibition; Q00G26+Q8WTS1; Split G. princeps luciferase complementation, luminescence, 4 h; inhibition, % at 4 µM; actives 0.78% (n = 360,000);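 active means inhibition above the mean inhibition across every tested compound plus 3 SD, cut at about 22% in these data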;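 further: 0% = DMSO only wells and the 100% control is not disclosed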
NOD2-RIPK2 inh: NOD2-RIPK2 protein interaction inhibition; AID 624267; O43353; CHO BLA complementation NOD2-RIPK2, CCF4 ratio; inhibition, % at 4.98 µM; actives 0.38% (n = 360,000); in the data active means inhibition above about 21%;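 further: 0% = vehicle only and 100% = reference blocker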
rCAG binder: r(CAG) repeat RNA binding; AID 651821; TO-PRO-1 dye displacement fluorescence; actives 1.3% (n = 370,000); inhibition, % at 3 µM;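 active means inhibition above the plate cutoff, the mean of all test compounds on that plate plus 3 SD, cut at about 35% in these data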;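 further: 0% = DMSO alone and 100% = 100 µM mitoxantrone as full dye displacement; higher means more dye released from RNA so lower well fluorescence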
TLR4-MyD88 BLA: TLR4-MyD88 interaction inhibition in cells; O00206+Q99836; actives 0.18% (n = 200,000); inhibition, % at 8.4 µM; HeLa CL3-4 TLR4/MyD88 BLA complementation, FRET ratio; in the data active means inhibition above about 25%;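 further: 0% = vehicle and 100% = reference inhibitor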
PRMT1 FP inh: blocks human protein arginine methyltransferase 1. inhibition, % at 2.79 µM. recombinant PRMT1, activity-based probe fluorescence polarization. Q99873. actives 1.3% (n = 370,000);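 active means inhibition above about 21% made by adding two undisclosed values, limit read from the data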
TLR4 MyD88 cnf: confirmation of human TLR4-MyD88 binding inhibitors; shares compounds with TLR4-MyD88 BLA; HeLa CL3-4 BLA complementation, CCF4 FRET ratio; inhibition, % at 8.4 µM; actives 50% (n = 350); AID 941;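 active means mean inhibition across three repeat runs above about 25% carried over from the earlier screen, limit read from the data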;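 further: plate controls were DMSO only for no effect and clavulanic acid blocking BLA at full dose for full effect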
BLA inh HeLa: counter-screen for TLR4-MyD88 inhibitors: beta-lactamase reporter inhibitors. actives 63% (n = 350). HeLa BLA reporter, CCF4 FRET ratio. inhibition, % at 8.4 µM. shares compounds with TLR4-MyD88 BLA. AID 1237;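 active means mean inhibition over three repeats above about 26% taken from the earlier screen, limit read from the data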;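 further: HeLa cells stably expressing beta-lactamase reporter as counterscreen for TLR4-MyD88 inhibitors; 0% = DMSO and 100% = clavulanic acid full inhibition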
TLR9-MyD88 cf: confirmation of human TLR9-MyD88 binding inhibitors; CHO TLR9/MyD88 BLA complementation, CCF4 FRET ratio; actives 51% (n = 680); shares compounds with TLR9-MyD88 block; inhibition, % at 4.98 µM;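 active means mean inhibition across three repeats above about 21% taken from the earlier screen, limit read from the data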;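 further: blue over green emission ratio reports constitutive TLR9 MyD88 association via BLA complementation; 0% = DMSO vehicle wells and 100% = clavulanate BLA inhibitor wells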
BLA counter-1: counter-screen for TLR9-MyD88 inhibitors: non-selective beta-lactamase inhibitors. CHO-BLA cells, CCF4 FRET ratio, BLA reporter. actives 7% (n = 680). inhibition, % at 4.98 µM. shares compounds with TLR9-MyD88 block. AID 540251;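 active means mean inhibition above a 50% cutoff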;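 further: counterscreen of TLR9-MyD88 hits on CMV-driven BLA in CHO-K1 cells; 0% = DMSO alone and 100% = clavulanate blocking BLA; higher means less blue over green ratio so more BLA blockade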
TLR9 CHO tox: counter-screen for TLR9-MyD88 inhibitors: cytotoxicity in CHO cells; shares compounds with TLR9-MyD88 block; AID 588336; luminescence; inhibition, % at 4.98 µM; actives 39% (n = 680); in the data active means inhibition above about 11%
ABHD5-PLIN5 conf: ABHD5-PLIN5 interaction inhibition, confirmed | biochemical ABHD5-PLIN5 interaction, luminescence | actives 67% (n = 2,200) | shares compounds with ABHD5-PLIN5 inh | inhibition, % at 4 µM | AID 651612; in the data active means inhibition above about 23%;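 further: 0% = DMSO vehicle wells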
HNF4 counter: active in HNF4 split-luciferase counter-screen for ABHD5-PLIN5 inhibitors. actives 77% (n = 2,200). HNF4 dimerization, luminescence, biochemical. inhibition, % at 4 µM. AID 651674. shares compounds with ABHD5-PLIN5 inh;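 active means mean inhibition across replicate wells exceeding the computed hit threshold, cut at about 13% in these data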;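 further: light from luciferase halves that rejoin when HNF4 fusion proteins dimerize; 0% = DMSO only wells and the 100% control is not given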
NOD2 RIPK2 conf: confirmation of human NOD2-RIPK2 interaction inhibitors | shares compounds with NOD2-RIPK2 inh | CHO cells, NOD2-RIPK2 BLA complementation, CCF4 FRET | inhibition, % at 4.98 µM | actives 70% (n = 1,200) | AID 624370;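 active means mean inhibition across replicates above a set limit taken from the earlier primary screen, cut at about 21% in these data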;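 further: 0% = DMSO-only wells and the high end = clavulanate BLA-blocked wells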
BLA counter-2: counter-screen for NOD2-RIPK2 interaction inhibitors: BLA reporter | CHO BLA reporter, CCF4 FRET ratio, counterscreen | actives 57% (n = 1,200) | inhibition, % at 4.98 µM | shares compounds with NOD2-RIPK2 inh;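 active means mean inhibition above the low-control mean inhibition plus three low-control SD, cut at about 11% in these data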;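 further: 0% = DMSO only wells and 100% = clavulanate high control wells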
The depositor's hits bear a star; . = no result shown. Rows were chosen to be rich in hits. Some 3.3% of all compounds tested hit in one or more screens of this group.

SMILES	TLR9-MyD88 block	ABHD5-PLIN5 inh	NOD2-RIPK2 inh	rCAG binder	TLR4-MyD88 BLA	PRMT1 FP inh	TLR4 MyD88 cnf	BLA inh HeLa	TLR9-MyD88 cf	BLA counter-1	TLR9 CHO tox	others
COc1ccccc1NC(=O)c1sc2nc(-c3ccco3)ccc2c1N	42.0*	4.8	33.7*	.	26.1*	.	20.8	51.5*	34.0*	33.6	3.4
COc1ccc(-c2ccc3c(N)c(C(=O)c4cccc(OC)c4)sc3n2)cc1	11.7	-6.3	25.3*	31.3	31.4*	10.3	28.1*	57.0*	.	.	.	NOD2 RIPK2 conf=45.1*;BLA counter-2=56.4*
Cc1ccc(/C=N/Nc2ccc(C(=O)O)cc2)o1	5.2	9.8	-6.6	-0.5	-2.9	2.8	.	.	.	.	.
CN1/C(=C/C(=O)c2nc(S(C)(=O)=O)ncc2Cl)C(C)(C)c2ccccc21	43.6*	68.7*	70.4*	.	35.8*	.	29.0*	17.7	45.6*	24.6	98.8*
O=C(/C(=N\Nc1ccc(Br)cc1)Sc1nnnn1-c1ccccc1)c1ccccc1	2.6	13.1	-3.9	30.1	-2.8	3.3	.	.	.	.	.
CC1=NOC(=O)/C1=C\c1ccc(-c2ccccc2Br)o1	9.2	42.8*	-0.1	23.5	25.9*	6.2	21.1	-17.7	.	.	.	ABHD5-PLIN5 conf=93.3*;HNF4 counter=95.3*
OCCCc1nc2n(n1)C(c1ccccc1)C=C(c1ccccc1)N2 (configuration not stated)	40.3*	6.7	63.6*	.	35.0*	.	27.9*	49.8*	31.7*	32.5	3.5
Cc1cccc(S(=O)(=O)NC(=O)C2(C)CCN2C(=O)C2(c3ccc(Cl)cc3)CC2)c1 (configuration not stated)	.	-1.0	2.8	31.7	.	1.7	.	.	.	.	.
CC(=O)Nc1ccc(S(=O)(=O)NN=c2sc3ccccc3n2C)cc1N	1.4	6.4	-18.3	7.2	.	-2.1	.	.	.	.	.
O=C1CSC(c2ccccc2)N1c1nnc(C23CC4CC(CC(C4)C2)C3)s1 (configuration not stated)	.	.	.	.	7.8	.	.	.	.	.	.
COc1cccc(NC(=O)c2ccc3nc(C)c(N(C)Cc4ccc(NC(C)=O)cc4)n3c2)c1	.	13.5	-4.0	1.5	.	1.6	.	.	.	.	.
CCNc1ccc2c(Cl)cc(=O)oc2c1	33.9*	2.4	29.9*	-1.9	32.4*	2.2	20.7	35.7*	.	.	.	NOD2 RIPK2 conf=44.0*;BLA counter-2=32.5*
CC(C)NC(=O)N[C@H]1C[C@@H]2O[C@@H](CO)CC[C@@H]2O[C@@H]1CCc1ccc(-c2ccccc2F)cc1	.	.	.	3.6	.	-1.5	.	.	.	.	.
Cc1ccccc1NC1=C/C(=N\S(=O)(=O)c2ccc(C(=O)O)cc2)c2ccccc2C1=O	-2.9	-15.7	-1.0	32.0	.	6.1	.	.	.	.	.
O=C(/C=C/c1c[nH]c2ccccc12)c1cccc2ccccc12	35.7*	10.0	19.6	9.6	32.9*	1.3	21.8	46.7*	23.3*	22.7	8.1
Cn1c(Cl)cnc1C1CC(=O)c2cc(Cl)ccc2O1 (configuration not stated)	3.0	32.5*	4.5	2.5	26.9*	3.8	-7.0	-16.8	.	.	.	ABHD5-PLIN5 conf=20.4;HNF4 counter=48.7*
CC[C@H](C)/C=C(C)/C=C/C1=CC2=CC(=O)[C@]3(C)OC(=O)[C@@H](C(C)=O)[C@@H]3C2=CO1	32.2*	4.0	19.2	7.0	33.1*	13.3	18.9	48.3*	27.4*	29.5	0.7
CCOc1ccccc1NC(=O)/C=C/c1ccccc1[N+](=O)[O-]	9.6	-1.4	5.3	2.6	-4.7	-2.9	.	.	.	.	.
Cc1cc2cc(CNC(=O)c3cc4ccccc4o3)ccc2n1C	.	.	.	.	-14.7	.	.	.	.	.	.
CC1C/C(=C/c2cccn2C)C(=O)/C(=C/c2cccn2C)C1 (configuration not stated)	37.4*	42.0*	-3.5	-27.7	54.5*	10.0	32.0*	60.5*	40.7*	40.1	0.7	ABHD5-PLIN5 conf=17.6;HNF4 counter=53.7*
O=[N+]([O-])c1ccc(-c2ccc(/C=N/Nc3nc(NCc4ccccc4)nc(N4CCOCC4)n3)o2)cc1	36.4*	1.8	10.3	10.9	54.9*	-1.6	46.5*	76.1*	28.8*	31.4	2.9
O=C(NCCc1ccc(Cl)cc1)C1CCN(S(=O)(=O)c2cccs2)CC1	-8.3	-6.0	-0.8	0.2	-1.6	-1.2	.	.	.	.	.
O=C(OCCN1C(=O)c2cccc3c(N4CCOCC4)ccc(c23)C1=O)c1ccc(Cl)cc1Cl	37.6*	-4.0	6.9	2.9	40.5*	0.6	58.2*	85.8*	67.7*	69.2*	29.2*
Cc1ccc(S(=O)(=O)N[C@H](C(=O)Oc2ccc3c(C(F)(F)F)cc(=O)oc3c2)c2ccccc2)cc1	55.3*	-4.6	58.3*	.	32.3*	.	43.1*	55.5*	32.8*	39.7	-0.7
COc1ccc([C@@]23CCN=C2c2[nH]c4ccccc4c2CCN3)c(N)c1	.	.	.	.	.	4.8	.	.	.	.	.
Nc1cccc2c1C(=O)N(CC(=O)NC13CC4CC(CC(C4)C1)C3)C2=O	19.1	-1.4	39.0*	-1.0	31.3*	1.8	18.2	37.2*	.	.	.	NOD2 RIPK2 conf=44.4*;BLA counter-2=46.6*
C=CCOC(=O)C1=C(C)NC(=S)C(C#N)(CC=C)C1c1ccccc1Cl (configuration not stated)	.	-7.0	2.0	1.4	.	-0.3	.	.	.	.	.
Nc1c(C(=O)Nc2nc3ccccc3s2)sc2nc(-c3cccs3)ccc12	25.4*	-1.2	-7.9	.	64.8*	.	47.5*	77.1*	48.1*	48.1	41.8*
